In ChEMBL document CHEMBL4513216, “Probing the Open Global Health Chemical Diversity Library for Multistage-Active Starting Points for Next-Generation Antimalarials” (ACS Infect Dis, 2020):
Screen size: about 69,000 compounds; about 8,600 (12%) showed an effect of 50% or more. For the sample, strong results were picked, then their nearest neighbours and some compounds at random.

tested on: Plasmodium berghei; assay: Screen against P. berghei liver stage (PbLuc), transformed with Luciferase, at 10uM; format: functional, HepG2; settings: tested at 10 uM

Structure (SMILES) | INHIBITION
CN1CCN(C(=O)c2nnc3ccc(Cl)cc3n2)CC1 | 1.04%
CCN(CC)C(=O)[C@@H]1C[C@H](NC(=O)c2ccn(C(C)(C)C)c2)CN1C | 21.7%
COc1cccc(CCNS(=O)(=O)c2ccc(NC(C)=O)cc2)c1 | 22.9%
CC(=O)N1[C@H](CN(C)C)C[C@@H]2CN(C(=O)Cc3cccs3)CC[C@@H]21 | -61.5%
Cc1cc(C(=O)NC2CCN(c3ncccc3C#N)CC2)no1 | 5.23%
CNC(=O)CN1CCCC12CCN(C(=O)c1ccoc1)CC2 | 56.8%
CC(C)c1nn(C)c(Cl)c1CNCc1ccc(N(C)C)nc1 | 18.85%
CC(C)NC(=O)N1C[C@@H](F)[C@@H](OCc2nc3ccccc3o2)C1 | 58.5%
Cc1ccc(N2CC[C@H]3O[C@H](C(=O)NCc4ccco4)CC[C@H]32)nn1 | 31.1%
Cc1cc(C(=O)NCc2ccc(N3CCCC(C(N)=O)C3)cc2)on1 (centres undefined) | 15.3%
O=C1CO[C@@H]2CN(C3CCOCC3)C[C@H]2N1Cc1cccc(F)c1 | 25.2%
CC(C)(O)C1CCCN(C(=O)Nc2nc(-c3ccccc3)ns2)C1 (centres undefined) | -62.8%
CCN1C(=O)[C@]2(CC[C@@H]3CN(C(=O)Nc4ccc(F)cc4)C[C@@H]32)N=C1C | 22.2%
c1ccc(C2CN(c3ncnc4[nH]cnc34)CCO2)cc1 (centres undefined) | -66.9%
Cc1nc(C(=O)N(CC(=O)N(C)C)CC(F)(F)F)c2ccccn12 | 53.3%
Cc1cc2nc(O)c(O)nc2cc1S(=O)(=O)NC1CC1 | 60.7%
O=C(CC1CC1)N1CCCC2(CCC(=O)N2CC2CC2)CC1 (centres undefined) | 6.27%
O=C(c1cccc2ncccc12)N1CCCC(n2ccnc2)C1 (centres undefined) | 27.72%
Cc1cc(N)nc(SC2CCN(c3ccccc3)C2=O)n1 (centres undefined) | 6.94%
CN(C)CCN1CCCC12CCN(Cc1nccn1C)CC2 | 70.2%
Cc1cccc(CNCC2COC3(CCCCC3)O2)c1C (centres undefined) | -3.77%
CS(=O)(=O)N1CCC(CNC(=O)c2cnccn2)CC1 | 43.8%
COCCN1C(=O)[C@@H]2CC[C@H]1CN(S(=O)(=O)c1ccc(OC)cc1)C2 | 1.56%
CN(CCC(F)(F)F)C(=O)C1CSCN1C(=O)C(C)(C)C (centres undefined) | 31.2%
COc1ccc(N2CCNC(C(N)=O)C2)cc1 (centres undefined) | 7.19%
CS(=O)(=O)N1CCCC(Cc2ccnc(Nc3ccccn3)c2)C1 (centres undefined) | 12.7%

Structure (SMILES) | INHIBITION
COCc1nc(CNc2cccc(-c3csc(C)n3)c2)cs1 | 18.9%
Cc1ccnc(C2CCN(C(=O)CCn3ncc4ccccc43)C2)n1 (centres undefined) | 5.11%
O=S1(=O)CCC(CNc2cc(-c3ccccc3)nc3ccnn23)C1 (centres undefined) | 93.6%
O=S(=O)(c1cccs1)N1Cc2nc(CN3CCCCC3)oc2C1 | 19.5%
c1ccc(CN2CCC(NCCSc3ncn[nH]3)C2)cc1 (centres undefined) | 42.3%
c1ccc(OCc2nnn3c2CN(c2ncccn2)CCC3)nc1 | 57.1%
Cc1ccc(CN2CCn3c(CNS(C)(=O)=O)nnc3C2)s1 | 50.9%
C=c1occc1=C1NN=C2SC(C#N)C(N)=NN21 (centres undefined) | -14.8%
Cc1nc(C)n(CC2CCCCN2CC(=O)Nc2cc(C)on2)n1 (centres undefined) | 15.5%
C[C@H]1C[C@@H]2CCN(Cc3ccccn3)C[C@H]2O1 | 15.9%
COc1nccnc1N1CCC(C(=O)O)(n2ccc(C(C)(C)C)n2)CC1 | 53.8%
CN(CCn1nc2ccccn2c1=O)CC(=O)N1CCCC1 | 18.2%
CC(C)NC(=O)NC[C@H]1OC[C@@H](NCc2cccs2)[C@@H]1O | -13.4%
O=C(NCC1CC1)c1nc2c(o1)CN(CC1CC1)C2 | -48.4%
Cc1cnc2n1CCN(C)C21CCN(C(=O)CC(C)C)CC1 | 0.547%
CC(C)C(=O)N1CCC2(CCN2CC2CC2)C1 (centres undefined) | 8.85%
CCOCC(O)CN1CCN(C(=O)c2ccc(C)nc2)CC1 (centres undefined) | 24.2%
O=C(Cc1ccccc1Cl)Nc1cc(N2CCCC2)ncn1 | -12.1%
CC(=O)N1C[C@H](NC(=O)c2csc(C(C)C)c2)[C@@H](C(C)C)C1 | 51.1%
CN(C)CCN1CCCC12CCN(C(=O)c1cccn1C)CC2 | 20.5%
O=C1NCCCC1NC(=O)C1(c2cccc(Cl)c2)CCC1 (centres undefined) | -2.27%
CCOC1CC2(CCN(C(=O)Cc3ccccn3)CC2)C1 | 31.2%
CN(C)C(=O)COCC1CN(Cc2ccoc2)Cc2ncn(C)c21 (centres undefined) | 12.5%
c1ccc2c(Cc3nnc([C@H]4CCN(CC5CC5)C4)o3)c[nH]c2c1 | 5.96%
O=C(c1ccco1)N1CC[C@@H]2CN(C3CCOCC3)CCO[C@@H]2C1 | 22.2%
Cc1cc(=O)n(CCNC(=O)c2ccccc2Cl)cn1 | -62.1%

Structure (SMILES) | INHIBITION
Cc1cnc(N2Cc3cnn(Cc4ccc(F)cc4)c3C2)nc1N(C)C | 77.6%
COc1ccc(CN(C)[C@@H]2CN(C(=O)c3cccn3C)C[C@H]2O)cc1 | 32.8%
CCN1CCCC(c2nc(O)c3cc(C)ccc3n2)C1 (centres undefined) | 16.8%
CC(C)N1c2sc(-c3ccsc3)nc2CC1C(=O)NC1CC1 (centres undefined) | 26.5%
COc1ccc2c(c1)OCC(Cc1cc(N3CCCC3)cnn1)C2 (centres undefined) | -43.7%
CC(C)c1nc(CCn2cncn2)n(-c2ccc3c(c2)OCCO3)n1 | 3.96%
O=C1COC2(CCN(Cc3ccco3)CC2)CN1 | 27.6%
Cc1ccc2c(c1)C1(CCNCC1)CC2NC1CC1 (centres undefined) | 67.5%
Cc1noc(C)c1-c1nc(C2CCCN(C(=O)CN)C2)ccc1CO (centres undefined) | 37.1%
Cc1ccc([C@@]2(O)CC[C@@H]3CN(S(=O)(=O)C(C)C)C[C@@H]32)cc1 | 3.91%
CN(C)C(=O)N1CCC[C@]2(C(=O)N(C)C)CN(c3ccccn3)C[C@@H]2C1 | -2.35%
OCCN1CCC(F)(F)C2(CCN(c3cccnc3)C2)C1 (centres undefined) | 60.2%
COc1cc2cc(C)c(SCCN3CCCCC3)nc2cc1OC | 51.7%
O=C(c1ccnnc1)N1C[C@@H]2OCCN(CCN3CCCC3)[C@@H]2C1 | 11.9%
Cn1ncc2c1CN(Cc1ccc(F)cc1)CC2COCC1CC1 (centres undefined) | 8.67%
Cc1nc(CN2C(=O)COC3(CCN(C(N)=O)CC3)C2C)cs1 (centres undefined) | -10.3%
COc1ncccc1-c1cc(C(N)=O)ccn1 | 52.2%
O=C(c1cccc(F)c1F)N1CCn2c(nnc2C(F)(F)F)C1 | 34.6%
O=C1NCCN1C1CCN(CCOc2ccccc2F)CC1 | 63.85%
CN1CCC(c2cncc(-c3cccc(Cl)c3)n2)CC1 | 19.6%
CC(C)NC(=O)Cn1cc(-c2ccccc2)cn1 | -16.7%
CC(C)(C)C(=O)N1CCCC1c1nccnc1Cl (centres undefined) | -7.66%
O=C(O)COc1ccc(CN2CCCC(Cc3cccnc3)C2)cc1 (centres undefined) | 1.62%
CCc1nc(CC(=O)N2CCCCC2Cn2cccn2)cs1 (centres undefined) | 62.6%
CN1CCOC(CNCC(=O)NCCc2ccc(F)cc2)C1 (centres undefined) | -2.27%
Cc1nccn1CCCn1cncc1-c1ccc2c(c1)CC(C)N2C (centres undefined) | 62.4%

Structure (SMILES) | INHIBITION
Cc1cn2nc(N3CCCCC3Cn3cccn3)sc2n1 (centres undefined) | 11.6%
O=C(c1ccn(-c2ccc(F)cc2)n1)N1CCCC(n2ccnc2)C1 (centres undefined) | -17%
O=C1CCC(c2ccc(Cl)cc2)=NN1CN1CCSCC1 | 6.34%
CCC(NC(=O)C1CCN(S(C)(=O)=O)CC1)c1ccc(C)cc1 (centres undefined) | 33%
COc1cccc(-n2cc(-c3ccnc(N[C@@H](CO)C(C)C)n3)cn2)c1 | -95.7%
CCOC(=O)N1CCN(C(=O)CCn2cccc2)CC1 | 35%
COc1cccc(CSC=C2Nc3ccccc3S(=O)(=O)N2)c1 | 27.7%
Cc1cnn(CC2CCCN2C(=O)CCc2ccncc2)c1 (centres undefined) | -14%
Cc1cc(C)n(C2CCCN(C(=O)CCOc3ccccc3F)C2)n1 (centres undefined) | -11.4%
COc1ccc(C(=O)CCc2nc(C3CC3)no2)cc1F | -19.1%
Cn1cc(NC(=O)Cc2ccccc2Br)cc1C(N)=O | -3.21%
CN(Cc1ccco1)[C@@H]1CN(Cc2ccco2)[C@@H]2CCCO[C@H]12 | 15.4%
Cc1noc(C)c1CN1CC[C@H]2C[C@H](c3nccs3)O[C@@H]2C1 | 40.4%
Cc1ccccc1C(=O)NC(C)c1cnn(C)c1 (centres undefined) | 40.8%
Cn1c(C2CC2)nc2c1CCN(CC(=O)Nc1ccncc1)C2 | -31.5%
COC(=O)CNC(=O)C12CCC(=O)N1c1cc(Cl)ccc1S2 (centres undefined) | 15.9%
CC(C)N(C(=O)Cn1c(-c2ccco2)cc2cccnc21)C(C)C | 39.3%
CN(C)CCn1nc(C2CCN(S(=O)(=O)N(C)C)C2)c2cccnc21 (centres undefined) | 6.33%
NC(=O)CN1CC(O)c2ccccc2S1(=O)=O (centres undefined) | 37.4%
CC(C)c1nnc2n1CCN(CCC(=O)N1CCc3ccccc31)C2 | 13.7%
Cc1noc(C)c1CN1CC[C@H]2OCC[C@@H](C(=O)NCC3CC3)[C@@H]2C1 | -3.83%
O=C(CCn1cnc2ccccc21)N1CCN2CCCCC2C1 (centres undefined) | 40.1%
O=C(C1CCC1)N1C[C@@H](c2ccsc2)[C@@H]2CN(C3CCCCC3)CC[C@@H]21 | 32.3%
COC1CCCN(C(=O)NCCCF)C1 (centres undefined) | 55.5%
Cc1ccc(Cl)cc1N1CCC(CNC(=O)CCn2ccnc2)C1 (centres undefined) | 31.8%
Cc1nnc(N2CCOC(CN(C)C)C2)c(C#N)c1C (centres undefined) | 49.25%
